How the values were obtained:
Assay in all cases: DAPPL (digital affinity profiling via proximity ligation, sequencing); 10 mM Tris-HCl pH 7.5, 50 mM NaCl, 1 mM DTT, 4% glycerol, room temperature, 30 min; GST-TFs on glutathione beads, 16-mer random dsDNA library, 0.1% formaldehyde crosslink after washing; high values mean tight binding
FEV = biological target: T1, FEV (Homo sapiens, UniProt Q99581 1-238); conditions: protein: recombinant; tags: N-terminal GST; dsDNA, one strand shown
T1 sequence: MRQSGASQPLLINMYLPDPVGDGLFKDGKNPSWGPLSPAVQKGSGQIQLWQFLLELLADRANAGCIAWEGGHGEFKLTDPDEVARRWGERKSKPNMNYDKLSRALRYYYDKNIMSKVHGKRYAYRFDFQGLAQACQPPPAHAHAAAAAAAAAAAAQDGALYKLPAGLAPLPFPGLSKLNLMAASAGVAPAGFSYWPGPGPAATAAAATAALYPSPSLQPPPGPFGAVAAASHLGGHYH
Method in brief: (§1)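 Binding signal is each hexamer's read frequency for a factor divided by its frequency in the tag-only sample. The factors were GST-fused human transcription factors from yeast, captured on glutathione beads, DNA-barcoded and pooled with that sample. Pools were incubated with 200 nmole of a random double-stranded 16-mer DNA library in Tris/NaCl/DTT/glycerol buffer at room temperature for 30 min, then washed, crosslinked with 0.1% formaldehyde, proximity-ligated with BsaI/T4 ligase (1 h, 37 °C), PCR-amplified and sequenced on an Illumina NextSeq500.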

ETV5 = ETV5 (Homo sapiens, UniProt P41161 1-510); conditions: protein: recombinant; tags: N-terminal GST; dsDNA, one strand shown
Chain of ETV5 (P41161 whole entry): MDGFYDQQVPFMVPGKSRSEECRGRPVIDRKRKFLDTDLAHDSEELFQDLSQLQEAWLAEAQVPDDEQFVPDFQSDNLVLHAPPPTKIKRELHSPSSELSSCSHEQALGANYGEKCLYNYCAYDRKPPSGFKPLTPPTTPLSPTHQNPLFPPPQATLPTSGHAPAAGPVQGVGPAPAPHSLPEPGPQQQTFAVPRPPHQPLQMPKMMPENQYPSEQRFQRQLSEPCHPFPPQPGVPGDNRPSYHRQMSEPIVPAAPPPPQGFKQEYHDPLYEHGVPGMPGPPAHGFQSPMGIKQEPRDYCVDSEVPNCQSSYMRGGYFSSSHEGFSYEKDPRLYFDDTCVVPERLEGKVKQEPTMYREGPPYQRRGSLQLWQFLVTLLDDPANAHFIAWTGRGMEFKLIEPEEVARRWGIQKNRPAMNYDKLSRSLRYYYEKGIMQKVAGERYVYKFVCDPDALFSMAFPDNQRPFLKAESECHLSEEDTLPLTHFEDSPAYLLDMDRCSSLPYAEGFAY
Method in brief: as §1

HSF1 = HSF1 (Homo sapiens, UniProt Q00613 1-529); conditions: protein: recombinant; tags: N-terminal GST; chain copies: 3; dsDNA, one strand shown
Chain of HSF1 (Q00613 whole entry): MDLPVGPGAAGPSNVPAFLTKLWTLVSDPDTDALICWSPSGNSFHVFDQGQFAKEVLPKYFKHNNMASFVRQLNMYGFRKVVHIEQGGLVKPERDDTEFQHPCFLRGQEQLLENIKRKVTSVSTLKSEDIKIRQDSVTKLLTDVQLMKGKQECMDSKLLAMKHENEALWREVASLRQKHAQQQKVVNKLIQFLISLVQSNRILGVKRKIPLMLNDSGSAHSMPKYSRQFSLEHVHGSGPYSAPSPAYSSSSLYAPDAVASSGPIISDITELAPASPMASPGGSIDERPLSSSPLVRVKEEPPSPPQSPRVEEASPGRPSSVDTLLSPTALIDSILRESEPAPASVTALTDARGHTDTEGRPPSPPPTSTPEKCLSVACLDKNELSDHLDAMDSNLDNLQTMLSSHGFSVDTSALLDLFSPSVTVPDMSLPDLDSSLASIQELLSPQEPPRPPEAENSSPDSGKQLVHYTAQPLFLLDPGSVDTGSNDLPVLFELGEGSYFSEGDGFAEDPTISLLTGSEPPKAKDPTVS
Method in brief: as §1

SPIC = biological target: T2, SPIC (Homo sapiens, UniProt Q8N5J4 1-248); conditions: protein: recombinant; tags: N-terminal GST; dsDNA, one strand shown
T2 sequence: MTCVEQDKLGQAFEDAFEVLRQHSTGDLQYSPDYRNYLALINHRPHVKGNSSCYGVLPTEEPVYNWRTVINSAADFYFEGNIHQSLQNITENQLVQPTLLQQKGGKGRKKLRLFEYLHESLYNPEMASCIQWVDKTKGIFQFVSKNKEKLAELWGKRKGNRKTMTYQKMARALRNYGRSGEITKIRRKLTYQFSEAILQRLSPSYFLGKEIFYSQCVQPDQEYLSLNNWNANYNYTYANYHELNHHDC
Method in brief: as §1

ELF4 = ELF4 (Homo sapiens, UniProt Q99607 1-663); conditions: protein: recombinant; tags: N-terminal GST; dsDNA, one strand shown
Chain of ELF4 (Q99607 whole entry): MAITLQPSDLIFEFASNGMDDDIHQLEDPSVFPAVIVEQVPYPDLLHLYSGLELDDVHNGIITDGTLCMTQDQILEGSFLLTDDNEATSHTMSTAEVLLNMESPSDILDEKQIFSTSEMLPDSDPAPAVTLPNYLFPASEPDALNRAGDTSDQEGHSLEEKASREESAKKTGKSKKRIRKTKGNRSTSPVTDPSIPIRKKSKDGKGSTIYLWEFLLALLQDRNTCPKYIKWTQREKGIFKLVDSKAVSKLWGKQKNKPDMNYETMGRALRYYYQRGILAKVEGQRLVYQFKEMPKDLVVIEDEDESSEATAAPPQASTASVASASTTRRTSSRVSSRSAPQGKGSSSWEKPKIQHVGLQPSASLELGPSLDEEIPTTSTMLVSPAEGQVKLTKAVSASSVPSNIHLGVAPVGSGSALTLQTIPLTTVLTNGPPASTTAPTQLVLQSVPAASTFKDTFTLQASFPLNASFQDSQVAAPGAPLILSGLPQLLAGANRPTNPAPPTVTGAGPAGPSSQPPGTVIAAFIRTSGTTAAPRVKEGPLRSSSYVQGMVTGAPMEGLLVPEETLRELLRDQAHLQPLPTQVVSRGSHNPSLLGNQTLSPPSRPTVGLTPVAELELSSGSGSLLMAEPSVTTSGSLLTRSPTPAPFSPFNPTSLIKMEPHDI
Method in brief: as §1

ELK4 = biological target: T3, ELK4 (Homo sapiens, UniProt P28324-2 1-405); conditions: protein: recombinant; tags: N-terminal GST; dsDNA, one strand shown
T3 sequence: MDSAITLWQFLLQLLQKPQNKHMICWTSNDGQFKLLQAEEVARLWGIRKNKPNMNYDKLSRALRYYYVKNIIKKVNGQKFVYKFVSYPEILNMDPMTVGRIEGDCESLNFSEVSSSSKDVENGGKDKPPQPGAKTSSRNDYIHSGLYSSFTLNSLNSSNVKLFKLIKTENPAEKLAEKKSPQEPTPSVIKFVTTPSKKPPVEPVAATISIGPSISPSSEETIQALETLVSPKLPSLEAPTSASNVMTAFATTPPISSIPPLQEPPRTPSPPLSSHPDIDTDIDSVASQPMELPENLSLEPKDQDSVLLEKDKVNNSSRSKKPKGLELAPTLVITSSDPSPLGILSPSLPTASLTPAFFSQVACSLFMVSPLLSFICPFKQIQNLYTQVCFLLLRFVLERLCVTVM
Method in brief: as §1

ETV2 = biological target: T4, ETV2 (Homo sapiens, UniProt O00321 1-342); conditions: protein: recombinant; tags: N-terminal GST; dsDNA, one strand shown
T4 sequence: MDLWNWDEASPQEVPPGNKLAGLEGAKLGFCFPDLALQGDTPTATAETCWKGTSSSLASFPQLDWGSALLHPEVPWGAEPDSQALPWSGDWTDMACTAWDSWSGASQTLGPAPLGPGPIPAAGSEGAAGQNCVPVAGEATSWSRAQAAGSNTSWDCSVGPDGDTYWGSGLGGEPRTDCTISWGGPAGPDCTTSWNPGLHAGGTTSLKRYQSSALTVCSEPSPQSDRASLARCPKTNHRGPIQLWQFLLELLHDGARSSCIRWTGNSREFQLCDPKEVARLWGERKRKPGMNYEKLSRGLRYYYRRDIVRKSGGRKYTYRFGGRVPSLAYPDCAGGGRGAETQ
Method in brief: as §1

ELF3 = biological target: T5, ELF3 (Homo sapiens, UniProt P78545 1-371); conditions: protein: recombinant; tags: N-terminal GST; dsDNA, one strand shown
T5 sequence: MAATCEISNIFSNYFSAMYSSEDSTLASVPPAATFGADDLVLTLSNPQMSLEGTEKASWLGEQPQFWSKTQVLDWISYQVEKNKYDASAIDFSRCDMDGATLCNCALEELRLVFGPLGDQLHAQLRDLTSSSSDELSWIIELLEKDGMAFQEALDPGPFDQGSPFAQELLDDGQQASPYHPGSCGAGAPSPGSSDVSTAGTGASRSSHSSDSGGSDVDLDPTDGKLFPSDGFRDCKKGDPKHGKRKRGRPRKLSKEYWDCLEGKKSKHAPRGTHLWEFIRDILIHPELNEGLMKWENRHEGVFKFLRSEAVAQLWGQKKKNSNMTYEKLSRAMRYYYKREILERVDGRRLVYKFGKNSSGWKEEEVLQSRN
Method in brief: as §1

CRX = CRX (Homo sapiens, UniProt O43186 1-299); conditions: protein: recombinant; tags: N-terminal GST; dsDNA, one strand shown
Chain of CRX (O43186 whole entry): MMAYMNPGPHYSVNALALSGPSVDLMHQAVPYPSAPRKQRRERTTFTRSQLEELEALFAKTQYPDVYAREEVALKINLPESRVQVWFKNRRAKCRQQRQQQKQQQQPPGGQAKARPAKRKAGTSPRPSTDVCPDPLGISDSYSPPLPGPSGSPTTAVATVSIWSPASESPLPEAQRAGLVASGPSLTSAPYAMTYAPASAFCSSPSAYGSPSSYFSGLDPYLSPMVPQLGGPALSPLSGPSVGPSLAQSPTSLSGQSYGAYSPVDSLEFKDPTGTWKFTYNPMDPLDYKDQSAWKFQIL
Method in brief: as §1

What does the source list for TTGCAT?
binding signal (FEV): 1.35 fold enrichment (6-mer frequency, TF over GST control); binding signal (ETV5): 1.39 fold enrichment (6-mer frequency, TF over GST control); binding signal (HSF1): 1.3 fold enrichment (6-mer frequency, TF over GST control); binding signal (SPIC): 1.59 fold enrichment (6-mer frequency, TF over GST control); binding signal (ELF4): 1.4 fold enrichment (6-mer frequency, TF over GST control); binding signal (ELK4): 1.31 fold enrichment (6-mer frequency, TF over GST control); binding signal (ETV2): 1.53 fold enrichment (6-mer frequency, TF over GST control); binding signal (ELF3): 1.38 fold enrichment (6-mer frequency, TF over GST control); binding signal (CRX): 1.33 fold enrichment (6-mer frequency, TF over GST control)
